# Assay results reported in PubChem BioAssay (NCATS).
# “And” between values parts separate entries of the source, which are not always exact repeats. Equal entries are not always repeated. Inconclusive results are not listed. Entries that show only a call come without a potency. The source made the active and inactive calls. Calls come from the whole dose curve; as a rule, active = well fitted curve in the direction sought with a large enough effect; inconclusive = small, poorly fitted or top-dose-only effect, or another doubt; inactive = no such curve, though single readings can be large; an effect the other way counts as inactive or inconclusive.
# Tests used:
# HACAT = test: qHTS assay to identify novel small-molecules to repurpose for Merkel cell carcinoma treatment (AID 1296009); conditions: MCC and control cell lines, CellTiter-Glo viability, 72 h; at 44.8 µM (top of the series) unless noted; note: nearly all actives have a fitted effect of over 60% in size
# Method in brief: (§1)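 Dose-response viability screen; 72 hr exposure at 37 degree celsius; CellTiter-Glo added, 10 min room temperature, luminescence read; RLUs scaled between no-cell and DMSO wells.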
# MCC-26 = test: as above; conditions: MCC and control cell lines, CellTiter-Glo viability, 72 h; series mostly up to 46 µM
# Method in brief: as §1
# UISO = test: as above; conditions: MCC and control cell lines, CellTiter-Glo viability, 72 h; series mostly up to 46 µM
# Method in brief: as §1
# MCC-13 = test: as above; conditions: MCC and control cell lines, CellTiter-Glo viability, 72 h; series mostly up to 46 µM
# Method in brief: as §1
# MKL-1 = test: as above; conditions: MCC and control cell lines, CellTiter-Glo viability, 72 h; series mostly up to 46 µM
# Method in brief: as §1
# CASKI = test: Primary qHTS to identify gynecologic anti-cancer compounds using libraries of approved drugs and bioactive compounds (AID 1345084); conditions: Gynecologic cancer cell panel viability, ATPlite luminescence, 48 h; series mostly up to 57.5 µM; note: nearly all actives have a fitted effect of over 55% in size
# Method in brief: (§2)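 Measured: luminescence after ATPlite addition (15 min, RT). Exposure: 48 h, 37 C, 5% CO2.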
# Hek293T [1] = test: as above; conditions: Gynecologic cancer cell panel viability, ATPlite luminescence, 48 h, control line for the selectivity index; series mostly up to 57.5 µM
# Method in brief: as §2
# JEG-3 = test: as above; conditions: Gynecologic cancer cell panel viability, ATPlite luminescence, 48 h; series mostly up to 57.5 µM
# Method in brief: as §2
# PA-1 = test: as above; conditions: Gynecologic cancer cell panel viability, ATPlite luminescence, 48 h; series mostly up to 57.5 µM
# Method in brief: as §2
# C33A = test: as above; conditions: Gynecologic cancer cell panel viability, ATPlite luminescence, 48 h; series mostly up to 57.5 µM
# Method in brief: as §2
# CAOV3 = test: as above; conditions: Gynecologic cancer cell panel viability, ATPlite luminescence, 48 h; series mostly up to 57.5 µM
# Method in brief: as §2
# Es-2 = test: as above; conditions: Gynecologic cancer cell panel viability, ATPlite luminescence, 48 h; series mostly up to 57.5 µM
# Method in brief: as §2
# HeLa = test: as above; conditions: Gynecologic cancer cell panel viability, ATPlite luminescence, 48 h; series mostly up to 57.5 µM
# Method in brief: as §2
# OV90 = test: as above; conditions: Gynecologic cancer cell panel viability, ATPlite luminescence, 48 h; series mostly up to 57.5 µM
# Method in brief: as §2
# SKOV3 = test: as above; conditions: Gynecologic cancer cell panel viability, ATPlite luminescence, 48 h; series mostly up to 57.5 µM
# Method in brief: as §2
# Tov-21-G = test: as above; conditions: Gynecologic cancer cell panel viability, ATPlite luminescence, 48 h; series mostly up to 57.5 µM
# Method in brief: as §2
# HEK293T [2] = test: qHTS assay to identify novel small-molecules to repurpose for Merkel cell carcinoma treatment (AID 1296009); conditions: MCC and control cell lines, CellTiter-Glo viability, 72 h; at 44.8 µM (top of the series); note: nearly all actives have a fitted effect of over 60% in size
# Method in brief: as §1
# MKL-2 = test: as above; conditions: MCC and control cell lines, CellTiter-Glo viability, 72 h; series mostly up to 46 µM
# Method in brief: as §1
# NIH3T3 = test: as above; conditions: MCC and control cell lines, CellTiter-Glo viability, 72 h; at 44.8 µM (top of the series) unless noted
# Method in brief: as §1
# WaGa = test: as above; conditions: MCC and control cell lines, CellTiter-Glo viability, 72 h; series mostly up to 46 µM
# Method in brief: as §1
# Potency is the fitted concentration of half-maximal effect.
structure (smiles),measurement,setting,value
NS(=O)(=O)c1ccc(NC2=CC(=O)c3ccccc3C2=O)cc1,outcome,HACAT,inactive
same,Potency,MCC-26,inactive
same,Potency,UISO,2.64 µM (active)
NC(=O)c1ccc2nc(-c3ccc(Oc4ccc(Cl)cc4)cc3)[nH]c2c1,outcome,HACAT,inactive
same,Potency,MCC-13,inactive
same,Potency,MKL-1,inactive
same,Potency,CASKI,inactive
same,Potency,Hek293T [1],inactive
same,Potency,JEG-3,inactive
same,Potency,PA-1,15.8 µM (active)
NC(=O)c1cccc(-c2cc(Nc3ccc(OC(F)(F)F)cc3)ncn2)c1,outcome,HACAT,inactive
same,Potency,MCC-13,inactive
same,Potency,MCC-26,inactive
same,Potency,MKL-1,inactive
same,Potency,C33A,inactive
same,Potency,CAOV3,inactive
same,Potency,CASKI,inactive
same,Potency,Es-2,inactive
same,Potency,HeLa,inactive
same,Potency,Hek293T [1],inactive
same,Potency,JEG-3,inactive
same,Potency,OV90,inactive
same,Potency,PA-1,inactive
same,Potency,SKOV3,inactive
same,Potency,Tov-21-G,inactive
O=C(OCC#CCSc1nnc(-c2cccc3ccccc23)o1)c1cc2ccccc2s1,outcome,HEK293T [2],inactive
same,Potency,MCC-13,inactive
same,Potency,MCC-26,inactive
same,Potency,MKL-1,inactive
same,Potency,MKL-2,inactive
same,outcome,NIH3T3,inactive
same,Potency,UISO,inactive
same,Potency,WaGa,inactive
O=C(Nc1ccccc1-c1cn2c(CN3CCNCC3)csc2n1)c1cnc2ccccc2n1,outcome,HACAT,inactive
same,Potency,MCC-26,33.2 µM (active)
same,Potency,WaGa,inactive
same,Potency,C33A,inactive
same,Potency,CASKI,inactive
same,Potency,Es-2,inactive
same,Potency,HeLa,inactive
same,Potency,Hek293T [1],inactive
same,Potency,JEG-3,inactive
same,Potency,OV90,inactive
same,Potency,PA-1,inactive
same,Potency,SKOV3,inactive
same,Potency,Tov-21-G,inactive
N[C@H](CSC(c1ccccc1)(c1ccccc1)c1ccccc1)C(=O)O,outcome,HACAT,inactive
same,Potency,MCC-26,inactive
CCN(CC)CCOc1ccc(C(=C(Cl)c2ccccc2)c2ccccc2)cc1,outcome,HEK293T [2],inactive
same,Potency,MCC-13,inactive
same,Potency,MCC-26,inactive
same,Potency,MKL-1,inactive
same,Potency,MKL-2,inactive
same,Potency,UISO,inactive
same,Potency,WaGa,inactive
N#CC1(c2ccc(NC(=O)c3cccnc3NCc3ccncc3)cc2)CCCC1,outcome,HACAT,inactive
same,Potency,MCC-13,inactive
same,Potency,MKL-1,inactive
same,Potency,MKL-2,inactive
same,Potency,UISO,inactive
same,Potency,WaGa,inactive
CC[C@H]1OC(=O)[C@H](C)[C@@H](O[C@H]2C[C@@](C)(OC)[C@@H](O)[C@H](C)O2)[C@H](C)[C@@H](O[C@@H]2O[C@H](C)C[C@H](N(C)C)[C@@H]2O)[C@](C)(O)C[C@@H](C)CN(C)[C@H](C)[C@@H](O)[C@]1(C)O,outcome,HACAT,inactive
same,Potency,MCC-13,inactive
same,Potency,MKL-1,inactive
same,outcome,NIH3T3,inactive
same,Potency,UISO,inactive
same,Potency,WaGa,inactive
Nc1ncnc2ccccc12,outcome,HEK293T [2],inactive
same,Potency,MCC-13,inactive
same,Potency,MCC-26,inactive
same,Potency,MKL-1,inactive
same,Potency,MKL-2,inactive
same,Potency,UISO,inactive
same,Potency,WaGa,inactive
O=C(O)c1c(Cl)c(Cl)c(Cl)c(Cl)c1-c1c2cc(I)c(=O)c(I)c-2oc2c(I)c(O)c(I)cc12,outcome,HACAT,inactive
same,Potency,UISO,inactive
CC(C)C(=O)Oc1ccc(CO)cc1[C@H](CCN(C(C)C)C(C)C)c1ccccc1,outcome,HACAT,inactive
same,Potency,MCC-13,inactive
same,Potency,MKL-1,inactive
same,Potency,MKL-2,inactive
same,outcome,NIH3T3,inactive
same,Potency,UISO,inactive
same,Potency,WaGa,inactive
same,Potency,CAOV3,inactive
same,Potency,CASKI,inactive
same,Potency,Es-2,inactive
same,Potency,HeLa,inactive
same,Potency,Hek293T [1],inactive
same,Potency,JEG-3,inactive
same,Potency,OV90,inactive
same,Potency,PA-1,inactive
same,Potency,SKOV3,inactive
same,Potency,Tov-21-G,inactive
CC=CCC(C)C(O)C1C(=O)NC(CC)C(=O)N(C)CC(=O)N(C)C(CC(C)C)C(=O)NC(C(C)C)C(=O)N(C)C(CC(C)C)C(=O)NC(C)C(=O)NC(C)C(=O)N(C)C(CC(C)C)C(=O)N(C)C(CC(C)C)C(=O)N(C)C(C(C)C)C(=O)N1C (configuration not stated),outcome,HACAT,inactive
same,Potency,MCC-13,inactive
same,Potency,MCC-26,inactive
same,Potency,MKL-1,inactive
same,Potency,WaGa,inactive
CC1(C)CCC2=C(O1)c1ccccc1C(=O)C2=O,outcome,HACAT,inactive
same,Potency,WaGa,26.4 µM (active)
CC[C@]1(O)C[C@@H]2CN(CCc3c([nH]c4ccccc34)[C@@](C(=O)OC)(c3cc4c(cc3OC)N(C)[C@H]3[C@@](O)(C(=O)OC)[C@H](OC(C)=O)[C@]5(CC)C=CCN6CC[C@]43[C@@H]65)C2)C1,outcome,HACAT,inactive
same,Potency,MCC-13,119 nM (active) and 1.19 µM (active)
same,Potency,MKL-1,75 nM (active) and 168 nM (active)
same,Potency,MKL-2,75 nM (active) and 150 nM (active)
same,Potency,UISO,0.237 µM (active)
same,Potency,WaGa,26.6 nM (active) and 75 nM (active)
same,Potency,C33A,1.58 µM (active)
same,Potency,CAOV3,inactive
same,Potency,Es-2,1.12 µM (active) and 708 nM (active) and 794 nM (active)
same,Potency,HeLa,316 nM (active) and 1.12 µM (active) and 631 nM (active)
same,Potency,JEG-3,631 nM (active)
same,Potency,OV90,11.2 µM (active) and 4.47 µM (active) and 7.94 µM (active)
same,Potency,PA-1,316 nM (active) and 355 nM (active)
same,Potency,Tov-21-G,316 nM (active) and 447 nM (active) and 631 nM (active)
CC(C)=CC[C@@H](O)C1=CC(=O)c2c(O)ccc(O)c2C1=O,outcome,HACAT,inactive
same,Potency,MCC-13,inactive
same,Potency,MKL-2,20.9 µM (active)
same,Potency,UISO,inactive
same,Potency,WaGa,23.5 µM (active)
CC=CCC=CCCC(=O)[C@H]1O[C@@H]1C(N)=O,outcome,HACAT,inactive
same,Potency,MCC-13,inactive
same,Potency,MCC-26,inactive
same,Potency,UISO,inactive
same,Potency,WaGa,inactive
CCNc1cc(NC2CCC(O)CC2)nc(Nc2ccc3c(ccn3Cc3ccccc3)c2)n1 (configuration not stated),outcome,HACAT,inactive
same,Potency,MCC-13,inactive
same,Potency,MKL-1,inactive
same,outcome,NIH3T3,inactive
same,Potency,UISO,inactive
same,Potency,WaGa,inactive
NC(=O)NN=Cc1ccc([N+](=O)[O-])o1,outcome,HACAT,inactive
same,Potency,MCC-13,inactive
same,Potency,MKL-1,inactive
same,Potency,MKL-2,inactive
same,outcome,NIH3T3,inactive
same,Potency,UISO,inactive
O=c1cc(-c2cccc3c2Sc2ccccc2S3)oc(N2CCOCC2)c1,outcome,HEK293T [2],inactive
same,Potency,MCC-13,inactive
same,Potency,MCC-26,inactive
same,Potency,MKL-1,inactive
same,Potency,MKL-2,inactive
same,outcome,NIH3T3,inactive
same,Potency,UISO,inactive
same,Potency,WaGa,inactive
COCCOc1nc(-c2ccc(Cl)c(Cl)c2)n(-c2ccc(NC(=O)CCl)cc2)n1,outcome,HACAT,inactive
same,Potency,MCC-13,inactive
same,Potency,MKL-1,inactive
same,Potency,C33A,20 µM (active)
same,Potency,Es-2,11.2 µM (active)
same,Potency,HeLa,inactive
same,Potency,OV90,inactive
same,Potency,Tov-21-G,5.62 µM (active)
